Sampled rows, rich in hits. Any-hit rate of the full collection: about 17%.
TDP1 cell noCPT – qHTS for Inhibitors of human tyrosyl-DNA phosphodiesterase 1 (TDP1): qHTS in cells in absence of CPT; DT40 Tdp1-/- hTDP1 cells, no CPT, ATP luminescence, 48 h; Potency, µM (highest dose often 46.2 µM), for inactives: at the highest dose activity change, negative = growth inhibition, actives largely listed as inhibitors; actives 15% (n = 420,000); AID 686978, 2013; further: on the % scale 0 is the no-effect control and ±100 the full control effect; nearly all actives have a fitted effect of over 55% in size
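Compound effects on proliferation are scored in DT40 Tdp1-/-;hTDP1 cells in the absence of CPT. ATP levels (CellTiter-Glo luminescence) are recorded after a ≥48 hr, 37 °C incubation.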
TDP1 block – qHTS Assay for Inhibitors of Tyrosyl-DNA Phosphodiesterase (TDP1); Tyrosyl-DNA phosphodiesterase 1 (Homo sapiens), Q9NUW8; recombinant TDP1, AlphaScreen DNA substrate cleavage; Potency, µM (highest dose often 130 µM), inactives show at the top dose activity change, negative = inhibition, usual class: inhibitors; actives 0.28% (n = 350,000); AID 485290, 2010; further: on the % scale 0 is the no-effect control and ±100 the full control effect; nearly all actives have a fitted effect of over 40% in size
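Enzyme-compound mixtures sat 15 min at room temperature, followed by a 5 min reaction with 15 nM final substrate and 10 min with AlphaScreen beads. Recombinant human Tdp1 was used at 1 nM final.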
ClpP mod – qHTS Assay for Activators of ClpP; actives 1.9% (n = 340,000); purified B. subtilis ClpP, FRET peptide cleavage, 20 min; AID 651965, 2013; Potency, µM (doses to about 57.5 µM), for inactives: top-dose activity change, negative = active; ATP-dependent Clp protease proteolytic subunit (Bacillus subtilis (strain 168)), P80244; active means well fitted falling curve with a large enough effect; inconclusive means small, poorly fitted or top-dose-only effect; inactive means no such curve, though single readings can be large or run the other way; further: the source files actives as falling curves though it sought activators and does not explain the sign; nearly all actives have a fitted effect of over 65% in size
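Purified B. subtilis ClpP, 10 microg/mL final in Tris/HCl pH8 with KCl, BSA, glycerol and Tween-20, cleaved an Abz/nitrotyrosine-quenched decapeptide. Fluorescence (ex 320, em 430) was read at 0 and 20 min at room temperature. Delta was normalized to 5.8 microM ADEP and DMSO/no-enzyme controls.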
TDP1 cell CPT – qHTS for Inhibitors of human tyrosyl-DNA phosphodiesterase 1 (TDP1): qHTS in cells in presence of CPT. chicken DT40 Tdp1-/-;hTDP1 cells + 20 nM CPT, ATP luminescence, 48 h. actives 12% (n = 420,000). AID 686979, 2013. Potency, µM (titrated, usually from 46.2 µM), without a hit: top-dose activity change, negative = growth inhibition, actives largely listed as inhibitors; further: on the % scale 0 is the no-effect control and ±100 the full control effect; nearly all actives have a fitted effect of over 55% in size
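Cell growth measured by CellTiter-Glo luminescence after a minimum 48 h, 37 C compound exposure with 20 nM CPT in Tdp1-knockout DT40 cells stably expressing hTDP1, seeded 400/well; qHTS titration format.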
Numbers without * were called inactive; [ ] = remark or other dose. Unless noted, the call rests on the fitted dose curve; in most records, active means well fitted curve in the direction sought with a large enough effect; inconclusive means small, poorly fitted or top-dose-only effect, or another doubt; inactive means no such curve, though single readings can be large; an effect the other way counts as inactive or inconclusive. Potency means the concentration at half of the fitted maximal effect.

COCc1ccc(C(=O)NC2CCCc3c2cnn3-c2cc(C)cc(C)c2)s1 (stereo not drawn) was read as TDP1 cell noCPT 20.6µM*, ClpP mod 0.4% and TDP1 cell CPT inconclusive.
`COC(=O)c1ccccc1S(=O)(=O)N1CCC(C(=O)N2CCC2)CC1` gave TDP1 cell noCPT 15.9%, TDP1 block -0.1%[56.1 µM], ClpP mod 0.7% and TDP1 cell CPT -2.1%.
For CCC(C)(C)C1CCC(=NNC(=S)Nc2ccccc2)CC1 (stereo not drawn) the results were TDP1 cell noCPT 14.6µM*, TDP1 block 8.0%, ClpP mod -1.0% and TDP1 cell CPT inconclusive.
Screening CC(=O)N1CCCc2cc(S(=O)(=O)N3CCCC(C(=O)Nc4ccc(C)c(F)c4)C3)ccc21 (stereo not drawn) returned TDP1 cell noCPT 20.6µM*, TDP1 block 7.7%, ClpP mod -3.2% and TDP1 cell CPT inconclusive.
For Cc1ccc(C)c2nc(Cl)c(C3NC(=O)c4ccccc4N3)cc12 (stereo not drawn) the results were TDP1 cell noCPT 16.4µM*, TDP1 block 0.0%, ClpP mod -1.7% and TDP1 cell CPT inconclusive.
`C[C@@H](NC(=O)c1nc[nH]c1C(=O)NCc1ccccc1)c1ccccc1` gave TDP1 cell noCPT inconclusive, TDP1 block 0.5%, ClpP mod 0.4% and TDP1 cell CPT inconclusive.
O=C1CC(N2CCSCC2)C(=O)N1c1ccc(F)cc1 (stereo not drawn) was read as TDP1 cell noCPT -0.4%, ClpP mod -0.4% and TDP1 cell CPT 16.6%.
Cc1ccc(S(=O)(=O)/C(C#N)=C/c2c(N3CCOCC3)nc3c(C)cccn3c2=O)cc1 was read as TDP1 cell noCPT inconclusive, TDP1 block 3.8%, ClpP mod 0.8% and TDP1 cell CPT -6.0%.
`C[C@@H]1CN([C@@H](C)CO)C(=O)CCCn2nncc2CO[C@H]1CN(C)C(=O)Nc1cccc(Oc2ccccn2)c1` gave TDP1 cell noCPT -0.1%, ClpP mod -1.9% and TDP1 cell CPT -0.8%.
For COc1ccc(Cl)cc1Nc1nc(N2CCCC2)nc(N2CCCC2)n1 the results were TDP1 block 4.2%.
`Cc1cccc(-n2c(O)c(C=NCc3ccccn3)c3ccccc3c2=O)c1` gave TDP1 cell noCPT inconclusive, TDP1 block 5.3%, ClpP mod -4.1% and TDP1 cell CPT 18.4µM*.
Screening COc1cccc(-c2nc(CC(=O)O)cs2)c1OC returned TDP1 cell noCPT 1.7%, TDP1 block -1.0%, ClpP mod 12.6µM* and TDP1 cell CPT -4.1%.
CCOc1ccc(C(=O)NCC(=O)NNC(=O)CN(C)S(=O)(=O)c2ccc(Cl)cc2)cc1OCC was read as TDP1 cell noCPT 11.8%, ClpP mod -0.2% and TDP1 cell CPT 0.1%.
Screening COc1ccccc1NC(=O)c1cc2ccccc2o/c1=N\O returned TDP1 cell noCPT 20.6µM*, ClpP mod -5.1% and TDP1 cell CPT 20.6µM*.
For CCOC(=O)c1sc2nc(CC(=O)OC)nc(N3CCN(c4ccc(OC)cc4)CC3)c2c1C the results were TDP1 cell noCPT 23.1µM*, TDP1 block 3.4%, ClpP mod 2.7% and TDP1 cell CPT 23.1µM*.
For COc1ccc(-c2cc(C(F)(F)F)nc(SCC(=O)NCCCN3CCOCC3)n2)cc1 the results were TDP1 cell noCPT -8.3%, TDP1 block 2.4%, ClpP mod 3.8% and TDP1 cell CPT -10.8%.
`O=C1CCN(Cc2ccccc2)S(=O)(=O)c2ccccc21` gave TDP1 cell noCPT inconclusive, TDP1 block -2.6%, ClpP mod 0.4% and TDP1 cell CPT 29.1µM*.
Screening O=C1C=C(Nc2ccc(F)cc2)c2ccccc2C1=O returned TDP1 cell noCPT 9.2µM*, TDP1 block -12.6%, ClpP mod 1.7% and TDP1 cell CPT 7.31µM*.
O=[N+]([O-])c1ccc(N2CCOCC2)cc1NC(c1ccccc1)c1ccccc1 was read as TDP1 cell noCPT inconclusive, TDP1 block 10.7%, ClpP mod 0.6% and TDP1 cell CPT 16.4µM*.
CCCc1ccc(OC(=O)c2ccc(O)cc2Cl)cc1 was read as TDP1 cell noCPT inconclusive, TDP1 block 0.0% and TDP1 cell CPT inconclusive.
Nc1ncnc(Nc2ccccc2Cl)n1 was read as TDP1 cell noCPT 0.2%, TDP1 block -1.3%, ClpP mod 0.6% and TDP1 cell CPT 0.2%.
CCCNC(=O)c1sc2c(c1C(=O)Nc1ccccn1)CCCC2 was read as TDP1 cell noCPT 18.4µM*, TDP1 block 4.8% and TDP1 cell CPT 25.9µM*.
`CC(=O)Nc1ccc(S(=O)(=O)NCCSCc2ccccc2Cl)cc1` gave TDP1 cell noCPT 18.4µM*, TDP1 block 2.7%, ClpP mod -4.2% and TDP1 cell CPT 9.2µM*.
CN(C)c1ccc(C(CNC(=O)c2ccco2)N2CCCC2)cc1 (stereo not drawn) was read as TDP1 cell noCPT 15.3%, TDP1 block 1.9%, ClpP mod -2.2% and TDP1 cell CPT 2.1%.
FC(F)(F)c1ccc(C2[C@H]3CN(CC4CCCCC4)[C@H](c4ccccc4)C34CC2(c2ccccc2)C4)cc1 (stereo partly drawn) was read as TDP1 block 8.1%.
`Cc1ccccc1-c1cc(C(=O)NCC2CC2)nn1CC1CC(c2cccc([N+](=O)[O-])c2)=NO1` (stereo not drawn) gave TDP1 cell noCPT 16.4µM*, TDP1 block 3.1%, ClpP mod -0.2% and TDP1 cell CPT inconclusive.
`N#Cc1cnc2c(-c3ccccc3)c(-c3ccccc3)nn2c1N` gave TDP1 cell noCPT 18.4µM*, TDP1 block 5.5%, ClpP mod 31.6µM* and TDP1 cell CPT 23.1µM*.
Screening CC(C)(C)OC(=O)COc1ccc(/C=N/NC(=O)CN2CCCCC2)cc1 returned TDP1 cell noCPT 11.7%, ClpP mod 1.1% and TDP1 cell CPT 5.2%.
`C#CC(C)(CC)NC(=O)Cn1nnc(-c2ccc(OCc3ccccc3F)cc2)n1` (stereo not drawn) gave TDP1 cell noCPT inconclusive, TDP1 block 8.4%, ClpP mod 2.8% and TDP1 cell CPT inconclusive.
For O=C(/C=C/c1ccco1)NC(=S)Nc1cccc([N+](=O)[O-])c1 the results were TDP1 cell noCPT 14.6µM*, TDP1 block -5.7%, ClpP mod -2.1% and TDP1 cell CPT inconclusive.
O=C(Nc1cccc2nsnc12)c1cc2c(cc1Cl)Sc1nccn1S2(=O)=O was read as TDP1 cell noCPT inconclusive, ClpP mod -4.5% and TDP1 cell CPT 23.1µM*.
